Screening results: PubChem BioAssay, several laboratories
phage Ecoli inh: E. coli growth loss with phage present; growth absorbance; inhibition, % at 11.9 µM; 360,000 compounds, 0.26% hits; AID 651602; in the data active = inhibition above about 11%
E coli growth-1: reduces bacterial viability in AddAB counter-screen | inhibition, % at 11.9 µM | 330,000 compounds, 0.27% hits | E. coli V3065 growth, OD600 absorbance, 18 h | AID 449728;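 active = inhibition above the campaign's mean inhibition across all tested compounds plus 3 SD, cut at about 9.9% in these data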;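 note: uninfected addAB+ strain grown without phage in ampicillin broth; 0% = DMSO wells and 100% = ciprofloxacin 0.95 µg/ml wells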
E coli growth-2: inhibitors of Escherichia coli growth. OD600 absorbance (concentration not given with the values). OD600, 23 h; stronger effect = lower value. AID 1053175. 330,000 compounds, 0.21% hits;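 active = OD600 absorbance below the run mean of sample wells minus 3.6 SD, in any replicate, cut at about 0.56 in these data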
Tat export inh: inhibitors of E. coli Tat protein transport. E. coli MC4100 TorA-mCherry Tat export, fluorescence. inhibition, % at 10 µM. 340,000 compounds, 0.036% hits. AID 488895;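 active = mean replicate inhibition at least 50% and at least half of replicates individually reaching 50%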;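 note: exported cargo escapes ClpAP degradation while cytoplasmic cargo is degraded and loses fluorescence; 0% = median of neutral control wells and 100% = median of NaSCN control wells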
AddAB inh: less growth of phage-infected E. coli with AddAB; inhibition, % at 11.9 µM; AID 435030; E. coli expressing H. pylori AddAB, absorbance growth; 330,000 compounds, 0.29% hits; in the data active = inhibition above about 12%;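 note: 0% = vehicle wells of infected cells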
AddAB confirm: confirmation screen: growth loss of phage-infected E. coli expressing H. pylori AddAB. shares compounds with AddAB inh. E. coli V3065 expressing H. pylori AddAB, T4 phage, OD; T4 phage with gene 2 nonsense mutations. inhibition, % at 11.9 µM. 880 compounds, 64% hits;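 active = mean inhibition above a set limit taken from the earlier primary screen, cut at about 13% in these data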;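 note: higher means less bacterial growth since AddAB block lets phage replicate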
RecBCD counter: reduces growth of phage-infected RecBCD+ E. coli, AddAB inhibitor counter-screen. inhibition, % at 11.9 µM. 880 compounds, 73% hits. AID 488955. E. coli V66 + mutant T4 phage, OD growth. shares compounds with AddAB inh;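 active = mean inhibition above the mean of solvent-only control wells plus 3 SD, cut at about 4% in these data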;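 note: optical density read after an 18 h incubation at 37 °C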
Bact viability: counter-screen: bacterial growth inhibition; AID 488956; shares compounds with AddAB inh; 880 compounds, 35% hits; inhibition, % at 11.9 µM; bacterial viability, absorbance (AddAB counterscreen); in the data active = inhibition above about 25%
* marks the source's active call; other numbers are inactive results; i = inactive; ? = inconclusive; . = no result given. A selection: hits, their analogues and other compounds. The true share with any hit is near 0.51%.

SMILES | phage Ecoli inh | E coli growth-1 | E coli growth-2 | Tat export inh | AddAB inh | AddAB confirm | RecBCD counter | Bact viability
CC(=O)c1cccc(NC(=O)CCNS(=O)(=O)c2cccc3nonc23)c1 | 4.9 | 6.5 | 0.683 | -16.9 | 12.8* | 6.4 | 4.5* | 5.0
CCN1C(=O)C2C(c3ccc(-c4ccc(C(C)=O)cc4)cc3)N3CCC[C@@]3(C(=O)OC)C2C1=O (some centres not stated) | . | . | 0.688 | . | . | . | . | .
O=[N+]([O-])c1ccc(/C=[N+](\[O-])[C@@H]2CCCC[C@@H]2/[N+]([O-])=C/c2ccc([N+](=O)[O-])o2)o1 | 2.8 | 7.6 | 0.631 | -17.4 | 5.0 | . | . | .
COc1ccc(C(NC(C)=O)c2ccc3cccnc3c2O)c(OC)c1 (configuration not stated) | . | 3.4 | 0.744 | 15.9 | 12.3* | 6.8 | 6.8* | 1.9
O=c1ccc2ccc(OC3OC(CO)C(O)C(O)C3O)c(O)c2o1 (configuration not stated) | . | . | 0.686 | . | . | . | . | .
Cc1ccc(CNC(=O)C(=O)NCC2OCCN2S(=O)(=O)c2cccs2)cc1 (configuration not stated) | 2.3 | 87.4* | 0.727 | -5.2 | 94.9* | 2.6 | -1.4 | -2.2
COCC1CCN(Cc2nc(COc3ccccc3)no2)C1 (configuration not stated) | -0.8 | 32.8* | 0.709 | 4.7 | 32.2* | -4.8 | -1.1 | -5.0
COc1cccc(C(=O)Nc2nnc(-c3cccs3)o2)c1 | 3.0 | -1.7 | 0.565 | 5.4 | 12.5* | 9.5 | 5.7* | 0.4
N#Cc1c(NC(=O)c2ccccc2)sc2c1CCC2 | 2.7 | 1.0 | 0.732 | -6.1 | 5.3 | . | . | .
CC(C)CCC(O)[C@](C)(O)C1CC[C@@]2(O)C3=CC(=O)C4CC(O)C(O)C[C@]4(C)C3CC[C@]12C (some centres not stated) | . | . | 0.684 | . | . | . | . | .
CCn1nnnc1SCC(=O)NCc1ccc2c(c1)OCO2 | 1.2 | 13.2* | 0.77 | -0.5 | 21.3* | -4.5 | -2.1 | -4.6
CC(NC(=O)c1nc[nH]c1C(=O)NC(C)C(=O)OC(C)(C)C)C(=O)OCc1ccccc1 (configuration not stated) | . | . | 0.694 | . | . | . | . | .
O=C(Nc1ccccc1F)c1ccc([N+](=O)[O-])s1 | 2.4 | 3.6 | 0.567 | ? | 3.4 | . | . | .
C/C(=N\Nc1nc2ccccc2[nH]1)c1ccccn1 | 26.6* | 27.1* | . | -8.3 | 27.0* | 24.8* | 14.2* | 9.4
COC(=O)[C@@]12CCCN1C(c1ccc(-c3ccc4c(c3)OCO4)cc1)C1C(=O)N(C)C(=O)C12 (some centres not stated) | . | . | 0.71 | . | . | . | . | .
OCC1(CO)COC(c2ccccc2)=N1 | 0.0 | -0.9 | 0.631 | 16.4 | 0.5 | . | . | .
COc1ccc2c(c1OC)C(=O)OC2C1c2c(cc3c(c2OC)OCO3)CCN1C (configuration not stated) | 2.9 | -2.7 | 0.688 | 7.6 | -3.8 | . | . | .
O=C(Nc1ccccc1N1CCCC1)c1ccc([N+](=O)[O-])o1 | 1.7 | 7.5 | 0.667 | -9.1 | 14.0* | 23.3* | 2.5 | 6.5
CCCCC(CC)CN=C(N)NC(N)=NCCCCCCN=C(N)NC(N)=NCC(CC)CCCC (configuration not stated) | . | 101.4* | . | 75.9* | 98.0* | 104.3* | 72.6* | 97.8*
Brc1ccc(NN=C(N=Nc2nn[nH]n2)c2ccccc2)cc1 | . | . | 0.598 | . | . | . | . | .
Cc1c(Br)c([N+](=O)[O-])nn1C(C)C(=O)NCc1ccco1 (configuration not stated) | 1.8 | 6.5 | 0.642 | 8.2 | 16.8* | 17.4* | 2.6 | 12.0
Cc1ccc(N2C(=O)Cc3ccccc3C2=O)cc1 | -0.1 | 1.8 | 0.629 | 3.0 | 3.9 | . | . | .
NS(=O)(=O)c1cc2c(cc1Cl)NCNS2(=O)=O | 3.3 | 38.0* | 0.714 | -8.9 | 55.1* | 100.4* | 6.2* | 74.8*
CCCCCCN1Cc2ccccc2C1 | 4.5 | -1.1 | 0.746 | 2.4 | 3.3 | . | . | .
O=C(CSc1nc2ccccc2o1)Nc1ccc(N2CCOCC2)cc1 | 10.2 | 13.4* | 0.565 | -10.6 | 13.2* | 14.6* | 9.7* | 12.0
SMILES | phage Ecoli inh | E coli growth-1 | E coli growth-2 | Tat export inh | AddAB inh | AddAB confirm | RecBCD counter | Bact viability
CCCNC(=O)c1cn(CC)c2cc(N3CCN(C(=O)c4ccco4)CC3)c(F)cc2c1=O | 7.7 | 57.7* | 0.0895* | 15.1 | 94.0* | 98.9* | 1.6 | 57.9*
CCn1cc(C(=O)NCc2cccc(F)c2)c(=O)c2cc(F)c(N3CCN(C(=O)c4ccco4)CC3)cc21 | 3.8 | 70.0* | 0.408* | 6.0 | 94.8* | 97.7* | 1.3 | 61.9*
CCOCCCNC(=O)Cn1cc2c(n1)CCCC2 | 0.6 | 3.8 | 0.711 | 1.8 | 14.4* | -2.2 | 1.0 | -1.7
O=C(Nc1ccc(N2CCCC2)c(Cl)c1)c1ccc([N+](=O)[O-])o1 | 8.1 | . | 0.621 | -21.8 | . | . | . | .
Cc1nnc(NCc2cccc(Cl)c2)c2ccccc12 | 1.2 | 1.4 | 0.628 | 1.3 | 2.9 | . | . | .
CC[n+]1c(/C=C/N(C)c2ccccc2)n(-c2ccccc2)c2ccc(-c3nc4ccccc4s3)cc21 | . | 35.1* | 0.379* | 0.2 | 17.9* | 51.6* | 6.7* | 12.0
COC(=O)c1[nH]c(C)c(C(O)=C2C(=O)C(=O)N(CCN(C)C)C2c2cc(OC)ccc2OC)c1C (configuration not stated) | . | . | 0.75 | . | . | . | . | .
Cc1ccc(S(=O)(=O)N/N=C\c2ccc([N+](=O)[O-])o2)cc1C | 8.8 | 16.3* | . | 11.1 | 24.8* | 99.6* | 9.5* | 41.0*
O=C(Nc1ccc2[nH]c(=O)[nH]c2c1)c1ccc([N+](=O)[O-])o1 | 7.3 | 19.3* | 0.644 | -9.9 | 18.2* | 57.1* | 9.0* | 23.6
O=C(CCN1CCN(c2ccccc2)CC1)N/N=C/c1ccc([N+](=O)[O-])o1 | 7.0 | 6.9 | . | 6.9 | 26.4* | 78.1* | 3.7 | 7.2
Cc1ccc(S(=O)(=O)N/N=C\c2ccc([N+](=O)[O-])o2)cc1 | 7.2 | 13.5* | . | -5.4 | 17.8* | 101.9* | 9.5* | 54.2*
On1c(-c2ccccc2)nc2ccccc21 | 3.3 | 6.1 | 0.63 | 0.4 | 5.5 | . | . | .
O=C(NCc1cccs1)C1CCN(S(=O)(=O)c2cccc3cccnc23)CC1 | 1.1 | 3.7 | 0.755 | -5.5 | 17.4* | -2.5 | 1.6 | -2.5
CCOC(=O)c1cn(CC)c2cc(N3CCOCC3)c(F)cc2c1=O | 6.9 | 52.7* | 0.535* | 5.8 | 58.3* | 70.4* | -0.8 | 14.9
CCOC(=O)C1C2COc3ccccc3C2N2C(=O)c3c(C)cc(C)cc3NC(=O)[C@@]12C (some centres not stated) | . | . | 0.69 | . | . | . | . | .
CCN=C1SC(=Cc2ccc(Sc3ccc(Cl)cc3)o2)C(=O)N1CC | . | . | 0.718 | . | . | . | . | .
CC(=O)Oc1c(C)c(C)c2c(c1C)CC[C@@](C)(CCCC(C)CCCC(C)CCCC(C)C)O2 (some centres not stated) | . | . | 0.718 | . | . | . | . | .
CCC1OC(=O)C(C)C(OC2C[C@@](C)(OC)C(O)C(C)O2)C(C)C(OC2OC(C)CC(N(C)C)C2O)[C@](C)(O)CC(C)C(=NOCOCCOC)C(C)C(O)[C@]1(C)O (some centres not stated) | . | . | 0.577 | . | . | . | . | .
Cc1cc2ccccn2c1C(=O)c1ccc([N+](=O)[O-])o1 | 11.9* | 19.6* | 0.693 | 11.8 | 39.9* | 94.5* | 8.4* | 40.1*
